“And” between values parts separate entries of the source, which are not always exact repeats. Equal values may be shown once. Results filed as inconclusive are left out. Entries that show only a call come without a potency. The source made the active and inactive calls. Calls come from the whole dose curve. Bridge positions count the residues as written; N and C are the ends. Square brackets hold non-standard residues; d marks the D form. Peptide text beside a SMILES is read from it. dPhe(4-Cl) = N[C@H](Cc1ccc(Cl)cc1)C(=O)O; d2Nal = N[C@H](Cc1ccc2ccccc2c1)C(=O)O; dCit = NC(=O)NCCC[C@@H](N)C(=O)O; d3Pal = N[C@H](Cc1cccnc1)C(=O)O
How the values were obtained:
[1] = Primary qHTS for Huh7 cytotoxicity: counterscreen for inhibitors of MERS-S pseudotyped particle cell entry (AID 1479147); details: outcome: dose series up to 57.1 µM unless noted
[2] = Primary qHTS for inhibitors of MERS-S pseudo-typed particle cell entry (AID 1479149); details: outcome: dose series up to 57.1 µM unless noted; note: nearly all actives have a fitted effect of over 60% in size
[3] = Primary qHTS for Vero E6 cytotoxicity: counterscreen for inhibitors of SARS-S pseudo-typed particle cell entry (AID 1479150); details: outcome: dose series up to 57.1 µM unless noted
[4] = Cytotoxicity counterscreen for inhibitors of SARS-CoV-2 cell entry (AID 1645845); details: outcome: dose series up to 57.1 µM unless noted; note: nearly all actives have a fitted effect of over 50% in size; note: potency is the fitted concentration of half-maximal effect
Procedure, shortened: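 HEK293-ACE2 cells (Expi293F stably expressing human ACE2) seeded overnight, then compound for 1 h plus 48 h at 37C. Viability as ATP content by luminescence; normalized to wells with cells and media-only wells.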

[5] = Primary qHTS to identify inhibitors of SARS-CoV-2 cell entry (AID 1645846); details: SARS-CoV-2 pseudovirus cell entry assay, luminescence; activity change, negative = inhibition: at 57.1 µM (top of the series) unless noted; note: nearly all actives have a fitted effect of over 45% in size; note: potency is the fitted concentration of half-maximal effect
Procedure, shortened: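 Inhibition of spike-mediated entry was scored in human ACE2-transfected Expi293F cells. Particles were MLV-pseudotyped with Wuhan-Hu-1 S carrying a 19-aa C-terminal deletion; signal was luciferase after two days, scaled between spike PP and fusion-protein-free PP.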

| SMILES | Potency [1] | Potency [2] | Potency [3] | Potency [4] | activity change, negative = inhibition [5] | Potency [5] |
| --- | --- | --- | --- | --- | --- | --- |
| CC(=O)N[C@H](Cc1ccc2ccccc2c1)C(=O)N[C@H](Cc1ccc(Cl)cc1)C(=O)N[C@H](Cc1cccnc1)C(=O)N[C@@H](CO)C(=O)N[C@@H](Cc1ccc(O)cc1)C(=O)N[C@H](CCCNC(N)=O)C(=O)N[C@@H](CC(C)C)C(=O)N[C@@H](CCCN=C(N)N)C(=O)N1CCC[C@H]1C(=O)N[C@H](C)C(N)=O (Ac-[d2Nal][dPhe(4-Cl)][d3Pal]SY[dCit]LRP[dA]-NH2) | inactive | inactive | inactive | inactive | -10.8% [at 27.1 µM] |  |
| O=C(O)C[C@@H]1CC[C@H](NC(=O)Cc2cccs2)B(O)O1 | inactive | inactive | inactive | inactive |  |  |
| CCN(CC)CCS(=O)(=O)[C@@H]1CCN2C(=O)c3coc(n3)CC(=O)C[C@H](O)/C=C(C)/C=C/CNC(=O)/C=C/[C@@H](C)[C@@H](C(C)C)OC(=O)[C@@H]12 | inactive | inactive | inactive | inactive |  |  |
| CCCCCCC(=O)O[C@H]1CC[C@H]2[C@@H]3CCc4cc(O)ccc4[C@H]3CC[C@]12C | inactive | inactive | inactive | inactive |  |  |
| CC1CCC(C(C)C)C(OC(=O)c2ccccc2O)C1 (configuration not stated) | inactive | inactive | inactive | inactive |  | inactive |
| Cc1cc(C2=NOC(c3cc(Cl)cc(Cl)c3)(C(F)(F)F)C2)ccc1C(=O)NCC(=O)NCC(F)(F)F (configuration not stated) | inactive | inactive | inactive | inactive |  |  |
| COc1ccc(CNc2nc(N3CCC[C@H]3CO)ncc2C(=O)NCc2ncccn2)cc1Cl | inactive | inactive | inactive | inactive |  | inactive |
| COc1ccc(-c2noc(CC(=O)O)c2-c2ccc(OC)cc2)cc1 | inactive | inactive | inactive | inactive | -24.5% |  |
| C[C@@H]1NC(=O)[C@@H]2CCCN2C(=O)[C@H](CC(N)=O)NC(=O)[C@@H]2CSSC[C@H](N)C(=O)N[C@H]3CSSC[C@H](NC1=O)C(=O)N[C@@H]([C@@H](C)O)C(=O)NCC(=O)N[C@H](C(=O)N[C@@H](Cc1ccc(O)cc1)C(=O)O)CSSC[C@H](NC(=O)[C@H](Cc1ccc(O)cc1)NC(=O)[C@H](CCC(=O)O)NC3=O)C(=O)N2 (H-CCEYCCNPACTGCY-OH; disulfide 1-6, 2-10, 5-13) | inactive | inactive | inactive | inactive | -24.4% [at 27.1 µM] |  |
| CC(C)N=c1cc2n(-c3ccc(Cl)cc3)c3ccccc3nc-2cc1Nc1ccc(Cl)cc1 | inactive | inactive | inactive | inactive | -33.7% |  |
| NCCCC[C@H](NC(=O)[C@@H]1CCCN1C(=O)[C@@H]1CSSC[C@H](NC(=O)CNC(=O)CNC(=O)CN)C(=O)N[C@@H](Cc2ccc(O)cc2)C(=O)N[C@@H](Cc2ccccc2)C(=O)N[C@@H](CCC(N)=O)C(=O)N[C@@H](CC(N)=O)C(=O)N1)C(=O)NCC(N)=O (H-GGGCYFQNCPKG-NH2; disulfide 4-9) | inactive | inactive | inactive | inactive |  |  |
| O=C(O)c1cc(O)c2c(c1)[C@H]([C@H]1c3cc(C(=O)O)cc(O)c3C(=O)c3c(O[C@@H]4O[C@H](CO)[C@@H](O)[C@H](O)[C@H]4O)cccc31)c1cccc(O[C@@H]3O[C@H](CO)[C@@H](O)[C@H](O)[C@H]3O)c1C2=O | inactive | inactive | inactive | inactive |  |  |
| CCC(c1ccccc1)c1c(O)c2ccccc2oc1=O (configuration not stated) | inactive | inactive | inactive | inactive |  |  |
| O=C(O)c1cc(=O)c2c3nc4ccccc4oc-3cc(=O)c2[nH]1 | inactive | inactive | inactive | inactive |  |  |
| CC(=O)Oc1c(C)cc(OCC(O)CNC(C)C)c(C)c1C (configuration not stated) | inactive | inactive | inactive | inactive |  |  |
| O=C(O)C(O)[C@H](O)[C@H](O)[C@H](O)[C@H](O)CO (some centres not stated) | inactive | inactive | inactive | inactive |  |  |
| CC1CC(OC(=O)C(O)c2ccccc2)CC(C)(C)C1 (configuration not stated) | inactive | inactive | inactive | inactive |  |  |
| CC(C)N(CCCCOCC(=O)NS(C)(=O)=O)c1cnc(-c2ccccc2)c(-c2ccccc2)n1 | inactive | inactive | inactive | inactive |  |  |
| Cc1ncc(COP(=O)(O)O)c(CN)c1O | inactive | inactive | inactive | inactive |  |  |

| SMILES | Potency [1] | Potency [2] | Potency [3] | Potency [4] | activity change, negative = inhibition [5] | Potency [5] |
| --- | --- | --- | --- | --- | --- | --- |
| Cc1c(Cl)c(C)[n+]([O-])c(Cl)c1-c1noc(-c2cc(O)c(O)c([N+](=O)[O-])c2)n1 | inactive | inactive | inactive | inactive |  | 14.1 µM (active) |
| CC[C@@H]1CCN[C@H](C(=O)N[C@@H]([C@H]2O[C@H](SC)[C@H](O)[C@@H](O)[C@H]2O)[C@H](C)Cl)C1 | inactive | inactive | inactive | inactive |  |  |
| CCCCCCCCCCCCCCCCCC(=O)OCCO | inactive | inactive | inactive | inactive | -12.3% |  |
| C[C@H](Cc1cc2c(c(C(N)=O)c1)N(CCCO)CC2)NCCOc1ccccc1OCC(F)(F)F | inactive | inactive | inactive | inactive |  |  |
| CC#CCC(C)[C@H](O)/C=C/[C@@H]1[C@H]2C/C(=C/CCCC(=O)O)C[C@H]2C[C@H]1O (some centres not stated) | inactive | inactive | inactive | inactive |  |  |
| CCC(c1ccccc1)c1noc(CCN(CC)CC)n1 (configuration not stated) | inactive | inactive | inactive | inactive |  |  |
| N=C(N)c1ccc(/C=C/c2ccc(C(=N)N)cc2O)cc1 | inactive | inactive | inactive | inactive |  |  |
| CC[N+](CC)(CC)CCC(O)(c1ccccc1)C1CCCCC1 (configuration not stated) | inactive | inactive | inactive | inactive |  |  |
| CC(=O)OCC1=C(C(=O)O)N2C(=O)[C@@H](NC(=O)[C@H](N)c3ccccc3)[C@H]2SC1 | inactive | inactive | inactive | inactive | -7.18% |  |
| C#C[C@]1(OC(C)=O)CC[C@H]2[C@@H]3CCC4=CC(=O)CC[C@@H]4[C@H]3CC[C@@]21C | inactive | inactive | inactive | inactive |  |  |
| CCCCC(=O)N(Cc1ccc(-c2ccccc2-c2nn[nH]n2)cc1)[C@H](C(=O)O)C(C)C | inactive | inactive | inactive | inactive |  |  |
| CS(=O)(=O)Nc1cc2occ(NC=O)c(=O)c2cc1Oc1ccccc1 | inactive | inactive | inactive | inactive | -19.1% and -29.3% |  |
| CCOc1ccc(N=C(C)Nc2ccc(OCC)cc2)cc1 | inactive | inactive | inactive | inactive |  |  |
| CCCCCCCCCCCCCCCCCC(=O)NCCCC[C@H](NC(=O)CC[C@@H](NC(=O)[C@H](C)NC(=O)[C@@H](C)O[C@H]1[C@H](O)[C@@H](CO)OC(O)[C@@H]1NC(C)=O)C(N)=O)C(=O)O (some centres not stated) | inactive | inactive | inactive | inactive |  |  |
| C=Cc1c(C)c2cc3nc(c(CC(=O)N[C@@H](CC(=O)O)C(=O)O)c4nc(cc5[nH]c(cc1[nH]2)c(C)c5CC)C(C)=C4C(=O)O)[C@@H](CCC(=O)O)[C@@H]3C | inactive | inactive | inactive | inactive |  |  |
| Cc1ccc(/C(=C\CN2CCCC2)c2cccc(/C=C/C(=O)O)n2)cc1 | inactive | inactive | inactive | inactive |  |  |
| O=C(c1ccc(F)c(F)c1Nc1ccc(I)cc1F)N1CC(O)([C@@H]2CCCCN2)C1 | inactive | inactive | inactive | 31.6 µM (active) |  |  |
| CO/N=C(\C(=O)N[C@@H]1C(=O)N2C(C(=O)OCOC(=O)C(C)(C)C)=C(/C=C\c3scnc3C)CS[C@H]12)c1csc(N)n1 | inactive | inactive | inactive | inactive |  |  |
| Cn1nnnc1SCC1=C(C(=O)O)N2C(=O)[C@@H](NC(=O)[C@H](OC=O)c3ccccc3)[C@H]2SC1 | inactive | inactive | inactive | inactive |  |  |

— PubChem BioAssay (NCATS)
